Molecules are shown by their SMILES. Active and inactive are the calls of the source.

The source of these data is PubChem BioAssay.

Experiment [1] deals with Albumin (Bos taurus) (UniProt P02769). The experiment is described as follows: bovine serum albumin binders on microarray, profiling panel, artefact control for SMM control protein annotation, biochemical, small-molecule microarray, Alexa647 label, 635/667 nm fluorescence (AID 1118).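 Further: score merges 667 nm emission intensity and signal-to-noise per printed compound spot.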 The note with it: BSA-A647 binding, fluorescence 635 nm, higher = more signal.
Albumin (Bos taurus), sequence (P02769 whole entry, looked up): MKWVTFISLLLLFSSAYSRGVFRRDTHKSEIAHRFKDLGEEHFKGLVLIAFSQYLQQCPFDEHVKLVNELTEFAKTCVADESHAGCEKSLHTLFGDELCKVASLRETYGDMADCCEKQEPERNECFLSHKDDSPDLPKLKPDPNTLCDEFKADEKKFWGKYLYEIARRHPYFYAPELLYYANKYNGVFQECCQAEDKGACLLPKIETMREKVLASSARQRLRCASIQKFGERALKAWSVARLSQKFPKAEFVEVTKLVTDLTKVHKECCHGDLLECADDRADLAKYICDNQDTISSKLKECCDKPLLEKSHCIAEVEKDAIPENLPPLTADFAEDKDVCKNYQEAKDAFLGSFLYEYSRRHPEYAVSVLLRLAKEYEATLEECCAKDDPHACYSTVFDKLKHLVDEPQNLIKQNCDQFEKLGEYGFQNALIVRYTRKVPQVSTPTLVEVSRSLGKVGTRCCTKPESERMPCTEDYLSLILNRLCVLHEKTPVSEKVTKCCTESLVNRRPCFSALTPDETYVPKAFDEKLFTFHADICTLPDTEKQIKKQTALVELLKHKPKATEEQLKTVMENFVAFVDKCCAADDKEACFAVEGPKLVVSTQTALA
The nature of experiment [2]: small-molecule microarray binders of probe aXIP, primary screen, biochemical, NeuroSMM set, 635/667 nm fluorescence (AID 1119).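 Further: probe is the protein aXip251-270 applied at 1 µg/mL to compound-printed slides; binding of probe to printed compounds measured as 667 nm fluorescence plus signal to noise.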 The note with it: higher = more signal, called active from +8 up or from −8 down.
Experiment [3] is described as follows: small-molecule binders of probe aNOTCH3, primary screen, biochemical, small-molecule microarray, 635/667 nm fluorescence (AID 1120).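 Further: probe is a biotin-tagged antibody raised against NOTCH3 rather than NOTCH3 protein; score merges spot fluorescence near 667 nm with spot signal to noise.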 The note with it: higher = more signal.
Experiment [4] is described as follows: small-molecule binders of probe aNOTCH2, primary screen, biochemical, small-molecule microarray, 635/667 nm fluorescence (AID 1121).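 Further: score merges feature fluorescence read at 667 nm with its signal to noise.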 The note with it: higher = more signal.
Experiment [5] addresses Carbonic anhydrase 2 (Homo sapiens) (UniProt P00918). The experiment can be described thus: CAII small-molecule binders, profiling panel, biochemical, small-molecule microarray, Alexa647-labelled CAII (AID 1122). The note with it: CAII-A647 binding fluorescence, higher = more signal.
The nature of experiment [6]: COS7 lysate on small-molecule microarray, probe aHis, 635 nm (AID 1123).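 Further: z-score combines 667nm fluorescence intensity with signal-to-noise per printed compound spot.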 The note with it: COS7 cell lysate, fluorescence, higher = more signal.
Experiment [7] in a line: compound binding in COS7 lysate, probe aLAP1, primary screen, cell lysate, small-molecule microarray (AID 1124).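 Further: lysate comes from COS7 cells expressing LAP1 and is applied at 0.3 µg/mL; score merges spot fluorescence near 667 nm with signal-to-noise over triplicate slides.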 The note with it: probe aLAP1, fluorescence, higher = more signal.
For experiment [8], the system named is Sam68 (KHDRBS1). The experiment can be described thus: Sam68 small-molecule binders, primary screen, biochemical, small-molecule microarray, 635 nm fluorescence (AID 1125).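 Further: score merges 667 nm channel intensity with signal to noise over triplicate slides.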 The note with it: small-molecule microarray binding, higher = more signal.
The subject of experiment [9] is Chordin-like protein 2 (CHRDL2). The experiment can be described thus: CHRDL2 small-molecule binders, primary screen, biochemical, small-molecule microarray, 635 nm fluorescence (AID 1126).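 Further: printed compound slides probed with Chrdl2 protein at 4 µg/mL for 1 h at 4 C; score merges 667 nm emission intensity with signal to noise over three replicate slides.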 The note with it: small-molecule microarray binding, fluorescence 635 nm; higher = more signal.
In experiment [10] the target is Concanavalin-A (Canavalia ensiformis) (UniProt P02866). The experiment is described as follows: ConA small-molecule binders, primary screen, artefact control for SMM control protein annotation, biochemical, small-molecule microarray, Alexa647 label, 635 nm (AID 1127).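 Further: z combines 667 nm emission intensity with signal-to-noise across three replicate slides.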 The note with it: ConA-A647 binding fluorescence, higher = more signal.
Concanavalin-A (Canavalia ensiformis), sequence (P02866 whole entry, looked up): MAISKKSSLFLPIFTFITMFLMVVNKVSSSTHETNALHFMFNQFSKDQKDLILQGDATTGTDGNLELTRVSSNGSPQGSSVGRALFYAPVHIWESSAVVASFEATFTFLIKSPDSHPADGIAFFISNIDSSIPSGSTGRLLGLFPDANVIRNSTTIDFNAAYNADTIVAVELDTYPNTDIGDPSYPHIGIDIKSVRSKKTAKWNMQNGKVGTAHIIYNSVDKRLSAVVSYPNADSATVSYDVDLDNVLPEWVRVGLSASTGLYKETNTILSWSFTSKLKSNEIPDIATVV
A short description of experiment [11]: anti-His antibody binders, primary screen, artefact control for SMM control protein annotation, biochemical, small-molecule microarray, 635 nm fluorescence (AID 1128).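 Further: score merges feature fluorescence with signal-to-noise for each printed compound spot.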 The note with it: anti-His Alexa647 antibody binding, higher = more signal.
The test system of experiment [12] is Human papillomavirus type 1a E7 protein (residues 1-88). The experiment is described as follows: HPV1a E7 small-molecule binders, primary screen, biochemical, small-molecule microarray, residues 1-88, 635 nm (AID 1129). The note with it: small-molecule microarray binding, fluorescence 635 nm; higher = more signal.
Experiment [13] addresses Focal adhesion kinase 1 (Homo sapiens) (UniProt Q05397). The experiment is described as follows: small-molecule microarray binders of FAK, primary screen, biochemical, 635/667 nm fluorescence, BSA, DTT (AID 1130).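 Further: composite of spot emission at 667 nm and signal to noise over triplicate slides.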 The note with it: PTK2 binding, 635 nm fluorescence, higher = more signal.
The subject of experiment [14] is Fibrinogen (Alexa647-labelled). The experiment can be described thus: fibrinogen binders on compound microarrays, profiling panel, artefact control for SMM control-protein annotation, biochemical, small-molecule microarray, 635/667 nm fluorescence (AID 1131).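 Further: z-score merges 667 nm fluorescence with per-spot signal-to-noise over triplicate slides.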 The note with it: fibrinogen-A647 binding fluorescence, higher = more signal.
Experiment [15] addresses Follistatin (Homo sapiens) (UniProt P19883). The experiment can be described thus: follistatin binders on small-molecule microarrays, primary screen, biochemical, small-molecule microarray, 635/667 nm fluorescence (AID 1132). The note with it: FST binding, 635 nm fluorescence, higher = more signal.
Experiment [16] deals with Fibroblast growth factor 2 (Homo sapiens) (UniProt P09038). The experiment is described as follows: FGF2 binders on small-molecule microarrays, primary screen, biochemical, small-molecule microarray, 635/667 nm fluorescence (AID 1133). The note with it: small-molecule microarray binding, FGF2, fluorescence 635/667; higher = more signal.
Fibroblast growth factor 2 (Homo sapiens), sequence (P09038 whole entry, looked up): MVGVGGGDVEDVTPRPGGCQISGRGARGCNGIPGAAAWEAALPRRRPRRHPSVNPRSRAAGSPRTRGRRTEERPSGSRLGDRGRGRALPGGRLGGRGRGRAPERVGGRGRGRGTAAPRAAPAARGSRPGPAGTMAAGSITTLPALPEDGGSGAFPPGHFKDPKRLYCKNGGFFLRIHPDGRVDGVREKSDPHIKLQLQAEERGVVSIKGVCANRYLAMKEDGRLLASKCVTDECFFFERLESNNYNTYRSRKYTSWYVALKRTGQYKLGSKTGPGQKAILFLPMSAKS
A short description of experiment [17]: mitochondrial membrane potential change in A549 cells, profiling panel, cell-based, JC-1 fluorescence, basal, 24 h, 100 nL (AID 1138).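 Further: A549 lung adenocarcinoma cells under basal conditions with no added stimulus; test concentration not given here.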 The note with it: higher = more signal.
The test system of experiment [18] is Lefty1. The experiment is described as follows: Lefty1 binders on small-molecule microarrays, primary screen, biochemical, small-molecule microarray, 635/667 nm fluorescence (AID 1139). The note with it: small-molecule microarray binding, fluorescence 635/667; higher = more signal.
For experiment [19], the system named is wheat germ agglutinin (Triticum aestivum), Alexa647-labelled. The experiment is described as follows: wheat germ agglutinin binders on compound microarrays, profiling panel, artefact control for SMM control-protein annotation, biochemical, small-molecule microarray, 635/667 nm fluorescence (AID 1140).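 Further: score merges 667 nm feature emission with signal to noise over triplicate slides.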 The note with it: WGA-A647 binding, 635 nm fluorescence, higher = more signal.

The target of experiment [20] is Luciferin 4-monooxygenase (Photinus pyralis) (UniProt P08659). The experiment is described as follows: firefly luciferase enzyme inhibitors, primary screen, biochemical, luminescence, purified enzyme, 2006 set (AID 1141).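 Further: cell-free assay with purified firefly luciferase at 100 ng per well in PBS; test concentration not given here.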 The note with it: SteadyGlo luminescence, 30 min, higher = more signal, called active from +8 up or from −8 down.
Luciferin 4-monooxygenase (Photinus pyralis), sequence (P08659 whole entry, looked up): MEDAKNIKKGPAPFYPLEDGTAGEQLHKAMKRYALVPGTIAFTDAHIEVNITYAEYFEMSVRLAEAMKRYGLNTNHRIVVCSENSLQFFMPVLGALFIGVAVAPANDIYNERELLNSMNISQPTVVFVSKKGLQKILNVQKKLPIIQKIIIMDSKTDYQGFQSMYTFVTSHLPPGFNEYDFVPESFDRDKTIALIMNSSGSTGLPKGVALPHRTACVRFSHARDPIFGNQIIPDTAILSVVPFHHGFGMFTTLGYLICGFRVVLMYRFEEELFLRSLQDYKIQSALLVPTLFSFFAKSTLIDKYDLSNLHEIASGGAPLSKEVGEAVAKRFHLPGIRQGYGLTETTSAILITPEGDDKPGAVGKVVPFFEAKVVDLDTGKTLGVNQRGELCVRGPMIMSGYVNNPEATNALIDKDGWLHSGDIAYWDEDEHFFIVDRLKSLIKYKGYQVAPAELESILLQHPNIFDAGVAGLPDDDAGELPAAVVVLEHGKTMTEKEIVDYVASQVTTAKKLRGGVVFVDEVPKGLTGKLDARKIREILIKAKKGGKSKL

Focal adhesion kinase 1 (Homo sapiens), sequence (Q05397 whole entry, looked up): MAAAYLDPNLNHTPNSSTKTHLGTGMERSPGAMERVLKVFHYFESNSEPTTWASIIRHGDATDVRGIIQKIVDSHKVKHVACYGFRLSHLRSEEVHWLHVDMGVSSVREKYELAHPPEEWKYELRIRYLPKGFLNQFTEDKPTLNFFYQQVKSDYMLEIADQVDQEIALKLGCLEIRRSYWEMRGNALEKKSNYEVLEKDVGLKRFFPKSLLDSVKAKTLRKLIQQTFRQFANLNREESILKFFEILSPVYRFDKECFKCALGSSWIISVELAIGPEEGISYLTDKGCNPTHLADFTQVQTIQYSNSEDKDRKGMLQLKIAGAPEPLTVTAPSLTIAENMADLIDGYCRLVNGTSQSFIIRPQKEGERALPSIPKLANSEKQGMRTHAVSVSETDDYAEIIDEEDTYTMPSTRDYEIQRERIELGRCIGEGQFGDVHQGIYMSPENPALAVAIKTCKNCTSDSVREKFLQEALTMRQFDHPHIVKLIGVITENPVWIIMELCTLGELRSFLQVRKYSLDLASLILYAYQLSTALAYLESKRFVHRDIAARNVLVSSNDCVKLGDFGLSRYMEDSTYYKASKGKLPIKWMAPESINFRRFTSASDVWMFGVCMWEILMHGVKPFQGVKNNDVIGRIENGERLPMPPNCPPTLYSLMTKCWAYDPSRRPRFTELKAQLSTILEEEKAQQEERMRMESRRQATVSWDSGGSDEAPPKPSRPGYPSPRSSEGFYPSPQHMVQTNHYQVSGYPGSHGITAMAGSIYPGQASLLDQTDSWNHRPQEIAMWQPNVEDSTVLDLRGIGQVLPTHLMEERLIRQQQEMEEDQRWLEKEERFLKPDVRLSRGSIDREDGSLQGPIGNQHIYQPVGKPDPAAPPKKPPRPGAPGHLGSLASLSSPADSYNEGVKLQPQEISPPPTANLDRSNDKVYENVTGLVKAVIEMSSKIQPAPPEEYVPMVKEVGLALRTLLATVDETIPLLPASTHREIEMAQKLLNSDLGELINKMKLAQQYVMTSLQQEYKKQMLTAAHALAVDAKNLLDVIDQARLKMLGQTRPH
Follistatin (Homo sapiens), sequence (P19883 whole entry, looked up): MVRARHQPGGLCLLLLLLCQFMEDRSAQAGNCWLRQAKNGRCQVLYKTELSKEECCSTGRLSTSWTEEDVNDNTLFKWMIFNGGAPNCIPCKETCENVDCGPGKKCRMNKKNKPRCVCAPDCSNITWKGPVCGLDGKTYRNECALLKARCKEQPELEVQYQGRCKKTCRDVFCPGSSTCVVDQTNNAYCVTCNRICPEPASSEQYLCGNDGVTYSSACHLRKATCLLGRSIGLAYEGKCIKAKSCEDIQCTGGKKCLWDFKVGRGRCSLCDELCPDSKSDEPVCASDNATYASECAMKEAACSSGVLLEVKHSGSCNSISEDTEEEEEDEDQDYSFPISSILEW

For `C=C(CCCC)C(=O)CC[C@@H](OC(=O)c1ccccc1-c1ccccc1C(=O)O)c1ccc(OCCO)cc1`, the composite z-score in experiment [1] was -0.873; in [3], -0.185; in [4], -0.125; in [5], 0.437; in experiment [6] it was 0.121; in experiment [7], -0.102. In addition, the composite z-score is 0.684 in experiment [8]; 0.876 in experiment [9]; 0.829 in experiment [10]; -0.54 in experiment [11]; 0.0862 in experiment [12]; -0.72 in [13]. The composite z-score in experiment [14] was -0.277; in [15], 1.42; in experiment [16] it was 1.37; in [18], 0.797; in experiment [19], 0.427. Moreover, the composite Z-score in experiment [2] is 0.0426 (inactive). Besides, the z-score in experiment [17] was 0.118; in experiment [20] it was -2.06 (inactive).

Turning to `CN(C)C(=O)[C@@]1(CCS(=O)(=O)c2ccccc2)COC(c2ccc(OCCCO)cc2)=N1`, the composite z-score was 0.401 in [1]; 0.125 in experiment [3]; -0.0406 in [4]; 0.813 in experiment [5]; 2.28 in experiment [6]; 0.441 in experiment [7]. Further, the composite z-score was 0.203 in experiment [8]; -0.466 in experiment [9]; 0.469 in [10]; 1.45 in experiment [11]; 1.24 in experiment [12]; 0.119 in experiment [13]. Besides, the composite z-score is 0.993 in experiment [14]; 0.66 in [15]; -0.0861 in [16]; -0.589 in [18]; 0.93 in experiment [19]. Moreover, the composite Z-score in experiment [2] is 0.319 (inactive). Further, the z-score in experiment [17] is -0.572; in experiment [20], -0.446 (inactive).

As for `COC(=O)[C@@]1(Cc2ccc(OC)cc2)[C@@H]2C(=CC(=O)[C@H]2CC(=O)C(=O)N2CCCC2)CN1C(=O)c1ccccc1`, the composite z-score in [1] is 0.826; in experiment [3] it was 0.132; in [4] it was -0.152; in experiment [5], 0.558; in experiment [6], 2.23; in [7], 0.0014. Besides, the composite z-score was -0.685 in experiment [8]; -0.694 in experiment [9]; 0.0351 in experiment [10]; 1.47 in experiment [11]; 0.882 in [12]; 0.528 in [13]. Besides, the composite z-score was 0.802 in experiment [14]; -0.0125 in [15]; -0.322 in [16]; -0.319 in [18]; 0.357 in experiment [19]. Moreover, the composite Z-score in experiment [2] is -0.0056 (inactive). The results for the z-score in experiment [17] and in experiment [20] were 1.55 and 0.826 (inactive), respectively.

On to `CN(C)C(=O)[C@]1(Cc2ccccc2N=[N+]=[N-])N=C(c2ccc(OCCCO)cc2)O[C@@H]1c1ccccc1N=[N+]=[N-]`, for which the composite z-score in [1] worked out at 0.872; in experiment [3], 0.201; in [4] it was 0.134; in [5], 0.556; in experiment [6] it was 2.85; in [7] it was 0.274. Besides, the composite z-score in experiment [8] is 1.29; in [9], -0.206; in [10], 1.14; in experiment [11], 2.42; in [12], 1.18; in [13], 0.646. The composite z-score was 1.01 in experiment [14]; 1.27 in [15]; 1.26 in [16]; 0.513 in [18]; 1.21 in experiment [19]. Besides, the composite Z-score in experiment [2] was -1.05 (inactive). The z-score in [17] was 1.1; in experiment [20] it was -3.94 (inactive).

With `C=CCNC(=O)[C@@H]1[C@H]2C(=O)O[C@H](c3ccccc3)[C@H](c3ccccc3)N2[C@H](c2ccccc2OCCO)[C@@]12C(=O)N(C(=O)OCCOC)c1ccccc12`, the composite z-score is 0.236 in [1]; 0.492 in experiment [3]; -0.0878 in experiment [4]; 0.395 in experiment [5]; 0.938 in experiment [6]; 0.594 in experiment [7]. Further, the composite z-score in experiment [8] was 1.31; in experiment [9] it was 0.66; in [10] it was 1.16; in experiment [11] it was 0.439; in experiment [12] it was 1.2; in experiment [13], -0.0723. In addition, the composite z-score came to 0.979 in [14]; 1.39 in [15]; 1.49 in experiment [16]; 1.29 in experiment [18]; 0.478 in experiment [19]. For the same compound, in experiment [2], the composite Z-score was 0.318 (inactive). Besides, the z-score is 0.432 in [17] and -0.549 (inactive) in experiment [20].
